Compound activity as filed in PubChem BioAssay.
CaV13 FRET inh – Primary screen for inhibitors of IQ motif and Ca2+-dependent inactivation inhibitor domain binding in CACNA1D, Förster resonance energy transfer in living cells, … | AID 743397 | inhibition, % at 12.3 µM | HEK cells, CFP/YFP FRET ICDI-IQ, plate reader, 10 min; percent FRET-ratio fall versus neutral wells | actives 0.098% (n = 340,000);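 active means mean replicate inhibition of at least 30% and at least 1% of replicates passing that level; inconclusive means only one of the two criteria is met; inactive means neither criterion is met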;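 further: 0% = median of the neutral control wells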
INS-1E GSIS act – primary screen for activators of insulin secretion dependent on glucose, INS-1E cells, GLuc reporter luminescence | INS-1E GLuc reporter insulin secretion, 2-3 h | activation, % at 16.6 µM | actives 0.61% (n = 370,000) | AID 743287;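 active means lowest replicate activation of at least 40%, so every replicate reaches that level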;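 further: 0% = median of neutral control wells and 100% = median of IBMX positive control wells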
ERAP1 HTS inh – blocks human ERAP1 aminopeptidase activity. Q9NZ08. actives 0.15% (n = 340,000). inhibition, % at 10.7 µM. recombinant ERAP1, Leu-AMC fluorescence, 60 min;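 active means mean replicate inhibition of at least 30%, or all replicates individually reaching that 30% level; inactive means mean below 30% and not every replicate reaching it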;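 further: 0% = neutral control wells and 100% = L-leucinethiol positive control wells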
DENV2 CPE rescue – protects cells from dengue virus 2 cytopathic effect | DENV2-infected cells, cytopathic effect rescue, plate reader | CPE inhibition, % at 9.99 µM | actives 1.7% (n = 350,000); in the data active means CPE inhibition above about 20%, passing the limit was not always enough; inconclusive means no clear call, values can overlap the other calls; tested in BHK-21 cells;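 further: 0% = median of neutral control wells and 100% = median of positive control wells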
PGC1a acetyl inh – PGC1a acetylation modulation, inhibitor mode. U2OS PGC1a acetylation, AlphaScreen anti-acetyl-lysine; with virally co-expressed GCN5 acetyltransferase. inhibition, % at 15.6 µM. actives 0.17% (n = 350,000). AID 651687;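 active means every replicate shows inhibition of at least 40%; inconclusive means mean inhibition at least 40% but some replicate below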;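 further: 0% = neutral control wells and 100% = positive control wells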
rRNA inh HTS – inhibits bacterial ribosomal RNA function over humanized ribosomes. E. coli WT GFP vs humanized-ribosome RFP mutants, fluorescence, 24 h; hits give low values; DMSO median 0, no signal -100. GFP signal change (wild-type ribosome), % (no concentration beside the values). actives 1.6% (n = 350,000);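 active means significant combined selectivity score with lowered wild-type GFP, culture density cut under 30%, mutant RFP and density less affected; inactive means any of these conditions unmet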
An asterisk follows results filed as active; ? = inconclusive; / = not tested or not shown; ! = a repeat was not active. A selection: hits, their analogues and other compounds. The true share with any hit is near 3.2%.

SMILES | CaV13 FRET inh | INS-1E GSIS act | ERAP1 HTS inh | DENV2 CPE rescue | PGC1a acetyl inh | rRNA inh HTS
CN(C)CC(=O)N1CC[C@@H]2[C@H]1c1cc(-c3ccccc3)ccc1N(C)[C@H]2CO | / | 11 | -3 | -9 | 0 | 10
O=C(C[C@@H]1C=C[C@@H](NS(=O)(=O)c2ccccc2)[C@H](CO)O1)N1CCC(Cc2ccccc2)CC1 | / | -17 | -2 | ? | 8 | 2
N#CC1=C(N)OC2=C(C(=O)CC(c3ccccc3)C2)C1c1cccnc1 (stereo not given) | -4 | 47* | / | / | / | /
CCn1cc(C(=O)OCC(=O)Nc2ccc(C(C)C)cc2)c(=O)c2ccc(C)nc21 | 3 | 17 | 7 | -3 | 11 | -23*
Cc1noc(C)c1NC(=O)N(C)C[C@H]1Oc2ncc(C#CC(C)C)cc2C(=O)N([C@H](C)CO)C[C@H]1C | / | 10 | 0 | 15 | -1 | 10
COc1ccc(S(=O)(=O)N2CC[C@@H]3[C@@H](CO)Nc4ccc(-c5cccc(C#N)c5)cc4[C@@H]32)cc1 | / | 12 | -1 | -7 | -20 | -12
CC(C)CC#Cc1ccc([C@H]2[C@H](CO)N3CCCCN(S(=O)(=O)Cc4ccccc4)C[C@@H]23)cc1 | / | 30 | 3 | 10 | -11 | -56
CCS(=O)(=O)N1CCC2(CC1)CN(C(=O)c1ccc(F)cc1)[C@@H](CO)c1c2c2ccc(OC)cc2n1C | / | -16 | -1 | 24* | 0 | 0
CCCCCCC[C@H](N)[C@H](O)C(=O)N(C)[C@@H](CCS(C)=O)C(=O)N[C@@H](Cc1ccc(O)cc1)C(=O)N[C@@H](Cc1ccc(O)cc1)C(=O)O (stereo not given in full) | -11 | / | 50* | -8 | 7 | 6
O=C(NCC[C@@H]1CC[C@@H](NS(=O)(=O)c2ccccc2)[C@@H](CO)O1)c1cc(Cl)cc(Cl)c1 | -5 | -7 | -1 | -3 | 2 | -16*!
COc1ccc(/C(C)=N/Nc2nc(C)c(C(C)=O)s2)cc1 | -2 | -10 | 0 | 13 | / | -23
Cc1cc(C)nc(Nc2n[nH]c(COc3ccc4ccccc4c3)n2)n1 | -4 | 62* | / | / | 5 | /
CCOC(=O)c1cnc2ccc(OCC)cc2c1NCCN1CCOCC1 | -6 | 5 | 0 | -11 | -5 | -21
CS/C(=N\S(=O)(=O)c1cccs1)Nc1cccc(Cl)c1C | -14 | -14 | -1 | -3 | 11 | -44*
O=C(C1=NN(c2ccccc2)C(=O)CC1)N1CCc2ccccc2C1 | -3 | 113* | 1 | 1 | -9 | 3
CCN(CC)CCN(C(=O)C1CCCCC1)c1nc2cc3c(cc2s1)OCO3 | -2 | -10 | 6 | 7 | -18 | -18*
C[C@@H]1CN([C@H](C)CO)S(=O)(=O)c2ccc(C#CC3CCCC3)cc2O[C@@H]1CN(C)C(=O)c1cccc(F)c1 | / | -6 | / | / | -10 | 4
COC(=O)C1=CN(C(C)c2ccccc2)C=C(C(=O)OC)C1c1cc(OC)c(OC)c(OC)c1 (stereo not given) | -3 | -45 | -28 | 7 | -8 | -22*
Cc1nccn1CC(O)COc1ccc(Cl)cc1Cl (stereo not given) | -2 | 8 | -2 | 31* | 0 | 3
C[C@H]1COCn2nncc2CCCC(=O)N1 | / | 13 | / | / | / | 3
COc1cc(/C=N/NC2=NCCCCC2)ccc1O | -15 | -2 | / | 2 | -2 | 6
N#C[C@H]1[C@@H](c2ccccc2-c2cccc(F)c2)[C@H](CO)N1C(=O)CN1CCOCC1 | / | -6 | 3 | -5 | -8 | -2
CC(=O)N(C1CC(C)C(C#N)(C#N)C1(C#N)C#N)N(C)C (stereo not given) | 4 | 167* | 2 | -3 | -24 | 2
Cc1ccccc1-c1nn[nH]n1 | -5 | / | / | / | 0 | /
CC(C)NC(=O)Nc1ccc2c(c1)CC(=O)N([C@H](C)CO)C[C@@H](C)[C@H](CN(C)S(=O)(=O)c1cn(C)cn1)O2 | / | 0 | 2 | 1 | -4 | 1
SMILES | CaV13 FRET inh | INS-1E GSIS act | ERAP1 HTS inh | DENV2 CPE rescue | PGC1a acetyl inh | rRNA inh HTS
CC(C)CC#Cc1cnc2c(c1)C(=O)N([C@H](C)CO)C[C@H](C)[C@H](CN(C)Cc1ccccc1C(=O)O)O2 | / | 1 | 0 | 3 | 0 | 0
CCCC(=O)N1CC2(CN(C(=O)CC3CC3)C2)c2c(n(C)c3cc(OC)ccc23)[C@@H]1CO | / | 14 | 1 | 1 | / | 1
O=C(COC(=O)c1cc([N+](=O)[O-])ccc1N1CCOCC1)Nc1ccc(Cl)cc1 | -3 | -9 | 6 | -6 | 0 | -34*
O=C(N[C@H]1CCC(=O)N(CCSc2ccc(Br)cc2)CC1)OCc1ccccc1 | -12 | 8 | -2 | -2 | 5 | -17
O=C(O)C[C@H]1C[C@@H]2c3cc(NC(=O)c4ccc5c(c4)OCO5)ccc3O[C@@H]2[C@H](CO)O1 | / | 2 | -3 | 3 | 3 | 1
CCc1nc2c(OCc3ccc(S(C)(=O)=O)cc3)cccn2c1N(C)C(=O)c1ccccc1F | -16 | / | 0 | 0 | 45* | 7
Cc1ccc(S(=O)(=O)/N=C2/C=C(Sc3ncn[nH]3)C(=O)c3ccccc32)cc1 | / | / | / | / | 77* | /
Cc1cc(CNC(=O)c2ccc3c(c2)OCO3)c2ccccc2n1 | 152* | 2 | 2 | -4 | / | -2
O=C(Nc1ccc(Cl)c(Cl)c1)N[C@@H]1CC[C@H](CCn2cc(C3CCCCC3)nn2)O[C@H]1CO | / | -36 | 0 | 11 | 4 | -46*
CC1=NS(=O)(=O)NC(C)(C)C1 | -5 | 53* | -1 | 9 | / | 13
O=C(Cc1ccncc1)NCC[C@@H]1CC[C@@H](NC(=O)C2CCOCC2)[C@@H](CO)O1 | / | 2 | 0 | -11 | -7 | 2
CS(=O)(=O)Nc1ccc2c(c1)[C@@H]1C[C@@H](CC(=O)NCc3ccc(Oc4ccccc4)cc3)O[C@@H](CO)[C@@H]1O2 | / | 23 | -1 | 0 | -15 | 6
CC(C)CC#Cc1ccc2c(c1)O[C@@H](CN(C)Cc1ccc3c(c1)OCO3)[C@H](C)CN([C@H](C)CO)S2(=O)=O | / | 6 | -2 | -1 | 53* | 3
Cc1ccc(CC2C(=O)N(c3ccccc3)C(=O)C2C)cc1 (stereo not given) | -5 | 8 | 2 | -1 | / | -4
O=C(C[C@@H]1C[C@H]2c3cc(NC(=O)Nc4ccc(F)cc4)ccc3O[C@H]2[C@@H](CO)O1)NC1CCCCC1 | / | 1 | / | -2 | 1 | -1
O=C(/C=C1\NC2(CCCC2)Cc2ccccc21)C(=O)N/N=C/c1ccc(O)c(O)c1 | -16 | 2 | 2 | -4 | / | -21*
COc1cc(C(=O)NCC(c2ccco2)N2CCc3ccccc32)cc(OC)c1OC (stereo not given) | -5 | -35 | -2 | 92* | / | -8
